Assay results as given in the supplement of paper PMC10338343.

tested on: EfPiwi piRISC loaded with L1MC piRNA (26 nt); test: pre-steady-state target cleavage rate (min^-1); auxiliary factor: none (no Gtsf1); guide: L1MC piRNA 5'p-UAACUAAAUACUAUGCAAGCUGUAGG; MIWI and MILI are mouse PIWI proteins and EfPiwi is from a freshwater sponge; tags in brackets are library labels; higher = faster piRNA-guided slicing of the target
Procedure, shortened: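 For Cleave-'n-Seq, a transcribed, DNA-blocked target RNA library […] met 1 nM active affinity-purified piRISC with one synthetic guide at 33 °C for 0–8 or 0–960 min in HEPES–potassium acetate buffer, with or without 500 nM GTSF1 partner protein. Uncleaved targets were sequenced and normalised to depth and weakly complementary targets, with three trials pooled and k3 capped at 0.0001 min^-1. A burst-and-steady-state fit supplied the pre-steady-state cleavage rate.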

pre-steady-state target cleavage rate, < 0.0001:
UCCUGGAUGUCGAUGCAUAGGAUUUAGUUA
UCCUGGAUGUCGAACGAUAGUAUUUAGAAA [g4:g14:cont:t1A]
UCCUGGAUGUCGAACGAUAGUAUUUGGUUA
UCCUGGAUGUCGAAGCAUAGUAUUUAGUUU [g2:g16:cont:t1U]
UCCUGGAUGUCGAUGCAUUGUAUUAAGUUA
UCCUGGAUGUCGAUCCAUAGUAAUUAGUUA
UCCUGGAUGUCGAUGCAUUGAAUUUAGUUA
UCCUGGAUGUCGUUGCAUAGUAUAUAGAUA
UCCUGGAUGUCGAACGAUACUAUUUAGAUA
UCCUGCUACAGCUUCGUUAGUAUUUUCAAA
UCCUGGAUGUCCUUGCAUUCAAUUUAGUAA
UCCUGGAUGUCGAACCUAUGUAUUUAGUUA
UCCUGGAUGUCGAUGCAAGUAUUUAGUUA
UCCUGGAUGUCGAAGCAAAGUAUUUAGAUA
UCCUGGAUGUCGAACGUUAGUUUUUUGUUA
UCCUGGAUGUCGAACGUAUGUAUUUAGUUU [g2:g11:cont:t1U]
UCCUGGAUGUCGAUGCAUACUUUUUAGUUA
UCCUGGAUGUCGAAGCAUAGUUUUUACUUA
UCCUGGAUGUCGAUCCAUAGUAUUUACUUA
UCCUGGAUGUCGAACGUAUCUGAUUUAGUUA
UCCUGGUACAGCUUGGUAAGUAUUUACAAA
UCCUGGUACAGCUUGCAAUCAUAAAUCAAA [g14:g24:cont:t1A]
